In all, about 16,000 compounds went through this assay and about 5,800 (36%) were called active. Roughly 23% stayed inconclusive and do not appear here. This is one part of the list. Unmarked numbers belong to inactive results. Calls follow the shape of the dose curve; as a rule, active = well fitted curve in the direction sought with a large enough effect; inconclusive = small, poorly fitted or top-dose-only effect, or effect the other way; inactive = no such curve, though single readings can be large or run the other way.
biological target: Cytochrome P450 2C19 (Homo sapiens) (UniProt P33261); assay: Cytochrome panel assay with activity outcomes; details: recombinant CYP, pro-luciferin dealkylation, luminescence, p450-cyp2c19; series mostly up to 57.1 µM
% is scaled to controls: 0 for no effect and ±100 for the full control effect.

Cytochrome P450 2C19 (Homo sapiens), sequence (P33261 whole entry, looked up): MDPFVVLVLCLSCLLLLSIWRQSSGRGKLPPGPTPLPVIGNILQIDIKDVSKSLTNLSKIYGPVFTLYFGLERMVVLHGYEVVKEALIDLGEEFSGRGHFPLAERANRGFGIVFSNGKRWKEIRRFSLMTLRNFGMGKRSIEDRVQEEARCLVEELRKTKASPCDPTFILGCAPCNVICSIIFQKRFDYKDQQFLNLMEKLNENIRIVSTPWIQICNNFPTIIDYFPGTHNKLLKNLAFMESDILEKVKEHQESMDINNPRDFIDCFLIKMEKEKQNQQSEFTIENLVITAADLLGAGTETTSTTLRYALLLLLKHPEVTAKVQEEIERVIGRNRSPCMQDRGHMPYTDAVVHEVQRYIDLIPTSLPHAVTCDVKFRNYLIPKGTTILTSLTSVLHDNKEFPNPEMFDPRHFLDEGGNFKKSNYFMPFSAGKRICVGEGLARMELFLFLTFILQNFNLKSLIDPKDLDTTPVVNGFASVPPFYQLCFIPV

| SMILES | AC50 | activity, negative = inhibition |
| --- | --- | --- |
| CCn1ccc(C(=O)NC2=C(C#N)CCC2)n1 | inactive |  |
| COc1ccc(C(=O)N/N=C/c2cccc3cccnc23)cc1 | 28.2 µM (active) |  |
| CCCCCN=c1ccn(Cc2ccccc2)c2ccccc12 | 0.251 µM (active) |  |
| C/C(=N\NC(N)=S)c1ccc[nH]1 |  | 20.4% [at 11.4 µM] |
| O=C(c1cc(-c2cccs2)on1)N1CCN(c2ccc(F)cc2)CC1 | 1.41 µM (active) |  |
| COc1cc(C2C(C#N)=C(N)OC3=C2C(=O)CCC3)cc(OC)c1OC(=O)N1CCOCC1 (stereo not given) | inactive |  |
| N#Cc1cccc(NC(=O)N2CCCC3(CCN(C(=O)c4cc(C(F)(F)F)cc(C(F)(F)F)c4)CC3)C2)c1 | inactive |  |
| CCCCCCCCC(=O)N/N=C/c1cccc(Br)c1 | 2 µM (active) |  |
| CC1=CC(C)(C)Nc2ccc(CSc3ccccc3)cc21 | 0.316 µM (active) |  |
| O=S(=O)(c1ccccc1)N1N=C(c2cccs2)CC1c1ccc(Br)cc1 (stereo not given) | 2 µM (active) |  |
| CC(Oc1ccccc1)C(=O)Nc1nc2c(s1)C(=O)CC(C)(C)C2 (stereo not given) | 7.08 µM (active) |  |
| CC(=O)OC[C@@H]1O[C@@H](O/N=C2/C[C@@H](O)[C@@H](O)[C@@H]3[C@@H]4C(=O)N(C[C@@H]5CCCO5)C(=O)[C@H]4CC[C@H]23)[C@H](OC(C)=O)[C@H](OC(C)=O)[C@@H]1OC(C)=O |  | -5.2% [at 11.4 µM] |
| CC[C@@]12CCCN3CCc4c(n(c5ccccc45)[C@](O)(C(=O)OC)C1)[C@H]32 | inactive |  |
| COC(=O)c1cc(NC(=O)CC2NC3CCCCC3NC2=O)cc(C(=O)OC)c1 (stereo not given) | inactive |  |
| CCOc1ccc(NC(=S)N(Cc2ccc(N(C)C)cc2)Cc2ccco2)cc1 | 1.58 µM (active) |  |
| CSCC[C@@H]1NC(=O)C/C=C\[C@@H](C)COC(=O)[C@@H](C)COC1=O |  | 30.8% [at 11.4 µM] |
| O=C(N/N=C1/C[C@@H](O)[C@@H](O)[C@@H]2[C@H]3C(=O)N(c4ccc(F)cc4F)C(=O)[C@@H]3CC[C@H]12)OCc1ccccc1 |  | -27.3% [at 11.4 µM] |
| O=C(NCc1ccccc1)c1sc(=S)n2c1[nH]c(=O)c1ccccc12 | 11.2 µM (active) |  |
| Cc1ccccc1Oc1ncnc2oc(-c3ccccc3)cc12 | 3.98 µM (active) |  |
| COc1ccc(C(=O)N2CCC3(CCN(Cc4ccccc4OC)CC3)CC2)cc1 | inactive |  |
| O=P(O)(CCc1ccccc1)C(O)c1ccccc1 (stereo not given) | inactive |  |
| Cc1ccccc1CSc1nnc(-c2cccs2)n1Cc1ccco1 | 1.41 µM (active) |  |
| Cc1ccc(CSc2nnc(-c3ccncc3)n2CC2CCCO2)cc1 (stereo not given) | 4.47 µM (active) |  |
| CN(C)c1ccc(-c2cncnc2NCc2cccnc2)cc1 | 0.0316 µM (active) |  |
| COc1ccc(CNc2ncnc3ccc(-c4ccccc4CN(C)C)cc23)c(OC)c1 | 15.8 µM (active) |  |

| SMILES | AC50 | activity, negative = inhibition |
| --- | --- | --- |
| Clc1ccc2c(c1)C=Nc1c(NCc3ccccc3)ncnc1O2 | inactive |  |
| CC(C)NC[C@H](O)c1ccc(NS(C)(=O)=O)cc1 | inactive |  |
| COc1ccc2c(c1)C(c1ccc([N+](=O)[O-])cc1)=NNC(c1ccco1)=N2 | 7.08 µM (active) |  |
| COc1cnc(NS(=O)(=O)c2ccc(N)cc2)nc1 | inactive |  |
| OC(Cc1nc2ccccc2[nH]1)c1ccccc1Cl (stereo not given) | 8.91 µM (active) |  |
| COc1ccc(-n2nnnc2/C=C\Nc2ccccc2C(=O)c2ccccc2)cc1 | 0.316 µM (active) |  |
| CNC(=O)/C(C#N)=c1\s/c(=C/C(=O)OC)c(=O)n1-c1ccccc1 | 5.01 µM (active) |  |
| c1ccc(-c2nc(CSc3n[nH]c(-c4cccs4)n3)cs2)cc1 | 1.12 µM (active) |  |
| O=C(c1cc(-c2ccc(Cl)cc2Cl)on1)N1CCN(C(=O)c2ccco2)CC1 | 3.16 µM (active) |  |
| CN(C)Cc1ccccc1-c1nccc(N(C)Cc2ccco2)n1 | inactive |  |
| CN(C)c1ncnc2ccc(-c3cccnc3)cc12 | inactive |  |
| CC(=O)NCCNc1ncnc2ccc(-c3c(C)noc3C)cc12 | inactive |  |
| C=CC[C@@H]1C=C[C@@H](O/N=C(/C)CCC(=O)OC[C@@H]2O[C@H](C#Cc3ccccc3)C=C[C@@H]2Oc2ccc(C)cc2)[C@@H](CO)O1 |  | -42.3% [at 11.4 µM] |
| CCOC(=O)c1cccc(C(=O)OCC)n1 | inactive |  |
| COc1ccccc1CN1CCC2(CC1)CCN(C(=O)c1cccn1C)CC2 | inactive |  |
| CCC(C(=O)NC(C)(C)C)N(C(=O)Cn1nnc(-c2cccs2)n1)c1cnc2ccccc2c1 (stereo not given) | 31.6 µM (active) |  |
| C[C@]1(c2ccccc2)OC(C(=O)O)=CC1=O | inactive |  |
| COc1nc(OCCNC(C)=O)nc(N(C)C)n1 | inactive |  |
| Cc1cc(Cl)ccc1OCC(=O)N/N=C1\CCCc2ccccc21 | inactive |  |
| COC(=O)C1=C(N)N(c2ccccc2C(F)(F)F)C2=C(C(=O)CCC2)C1c1ccc2c(c1)OCO2 (stereo not given) | 20 µM (active) |  |
| C#CCn1c(S(=O)(=O)Cc2ccc(OC)cc2)nc(-c2ccccc2)c1-c1ccccc1 | 2.24 µM (active) |  |
| CCOCC(=O)Nc1cc(-c2cn3cccnc3n2)ccc1C | inactive |  |
| C[C@@H](C(=O)NCc1ccc(S(C)(=O)=O)cc1)[C@@H]1C[C@@]1(C)[C@@H](NC(=O)OCc1ccccc1)c1ccccc1 | 1.26 µM (active) |  |
| Cc1cc(=O)c2c(O)c(O)ccc2o1 | inactive |  |
| Cc1ccc(C)c(Cn2c(C(=O)OC(C)C)cc3c2ccn3C)c1 | 1.78 µM (active) |  |

| SMILES | AC50 | activity, negative = inhibition |
| --- | --- | --- |
| CCC(=O)Nc1ccc(/C(C)=N\NS(=O)(=O)c2ccc(C)cc2)cc1 | 3.98 µM (active) |  |
| Cc1cc(SCC(=O)c2cccs2)nc2c(C)cccc12 | 3.16 µM (active) |  |
| COc1ncc2nc(CCc3ccccc3)c(=O)n(CCc3ccccc3)c2n1 | 7.94 µM (active) |  |
| CN(C)c1ncc2nc(-c3ccc(F)cc3)c(=O)n(CCc3ccccc3)c2n1 | inactive |  |
| CCOc1cc(/C=C2\N=C(C)OC2=O)cc(Br)c1OCC(=O)OC | inactive |  |
| CC[C@H](C)N(C)C(=O)c1cc2ccccc2c(-c2ccccc2Cl)n1 | inactive |  |
| O=C(CC(NS(=O)(=O)c1ccc(Cl)cc1)c1ccco1)NCc1ccco1 (stereo not given) | 7.94 µM (active) |  |
| N#Cc1cc(N)ccc1Sc1ccc(Cl)cc1 | 3.16 µM (active) |  |
| COc1ccccc1-c1nnc(NC(C)=O)s1 | inactive |  |
| CCCNC(=O)OC[C@@H]1O[C@H](CCO/N=C(\C)CCN2CCCc3nc(C)c(C)cc32)C=C[C@@H]1Oc1ccc(OC)cc1 |  | -43.5% [at 11.4 µM] |
| CCC(Sc1nc2n[nH]c(C)c2c(=N)n1-c1cccc(Cl)c1)C(=O)NCCOC (stereo not given) | 10 µM (active) |  |
| O[C@@H](c1cc(C(F)(F)F)nc2c(Cl)cc(Cl)cc12)[C@@H]1CCCCN1 |  | -14.3% [at 11.4 µM] |
| COc1cc2c(C(=O)NCc3ccc(C)o3)cn(CC(C)C)c(=O)c2cc1OC | 35.5 µM (active) |  |
| Cc1cc(C)n2c(SCC(=O)N(C)C3CCS(=O)(=O)C3)nnc2n1 (stereo not given) | inactive |  |
| Cc1cccc(C)c1OC1(c2ccccc2)OC(=O)c2ccccc21 (stereo not given) | 0.251 µM (active) |  |
| O=C(Cn1ccc(=O)[nH]c1=O)Nc1ccc(C(=O)O)c(O)c1 |  | 40.8% [at 11.4 µM] |
| CC(=O)Nc1nc2ccccc2n1Cc1ccccc1 | 22.4 µM (active) |  |
| COc1ccc(-c2ccc(=N)n(CCCC(=O)O)n2)cc1 | 0.158 µM (active) |  |
| Cn1c(=O)c2c(ncn2CCO)n(C)c1=O | inactive |  |
| Nc1c2c(nc3ccccc13)CCCC2 | inactive |  |
| O=C(c1cccc(F)c1)N1CCC2(CC1)CCN(C(c1ccccc1)c1ccccc1)CC2 | inactive |  |
| COCCn1c(=O)c(-c2cc(F)cc(F)c2)nc2cnc(N3CCOCC3)nc21 | inactive |  |
| O=C(CN1CCN(c2ccc(Cl)cc2)CC1)Nc1ccc(F)c(F)c1 | 7.94 µM (active) |  |
| CN1CCN(/C=N/C2=C(C#N)C(c3ccccc3)C3=C(CC(C)(C)CC3=O)O2)CC1 (stereo not given) | 20 µM (active) |  |
| CC(C)N=c1cc2n(-c3ccc(Cl)cc3)c3ccccc3nc-2cc1Nc1ccc(Cl)cc1 | inactive |  |

| SMILES | AC50 | activity, negative = inhibition |
| --- | --- | --- |
| Cc1ccc(OCCCn2c(=O)sc3ccccc32)cc1 | 0.708 µM (active) |  |
| FC(F)(F)c1ccccc1-c1ccc2ncnc(NC3CCNCC3)c2c1 | 3.98 µM (active) |  |
| COC(=O)CN(c1ccccn1)S(=O)(=O)c1ccccc1 | inactive |  |
| C=C1C(=O)O[C@@H]2[C@@H]1CC/C(C)=C\CC[C@@]1(C)O[C@H]21 | inactive |  |
| CC1CCN(c2ccc(S(=O)(=O)Nc3cc(C(=O)O)cc(C(=O)O)c3)cc2[N+](=O)[O-])CC1 | 3.16 µM (active) |  |
| c1ccc2nc(C3=NCCN3)ccc2c1 | inactive |  |
| CCCCNc1ccc(C(=O)OCCOCCOCCOCCOCCOCCOCCOCCOCCOC)cc1 | inactive |  |
| Cc1ccc(S(=O)(=O)O[C@@H]2[C@H]([C@@H]3COC(C)(C)O3)O[C@H]3OC(C)(C)O[C@@H]32)cc1 |  | 45.2% [at 11.4 µM] |
| O=C(O)c1cc([N+](=O)[O-])ccc1NCCCc1ccccc1 | inactive |  |
| CCC/C=C(\CCC)C(NC(=O)c1ccc(C(F)(F)F)cc1)c1ccc(C(F)(F)F)cc1 (stereo not given) | inactive |  |
| CC(C)CSC[C@@H]1O[C@H](n2cnc3c(N)nccc32)[C@H](O)[C@@H]1O |  | 39.2% [at 11.4 µM] |
| CNc1cc(CS(=O)c2ccccc2)nc(-c2ccccc2)n1 (stereo not given) | 1.41 µM (active) |  |
| COc1ccccc1C(=O)NN1C(=O)C2C3C=CC(O3)C2C1=O (stereo not given) | inactive |  |
| CCc1ccc(N/C(SCc2ccccc2C)=C(/C#N)C(=O)NCc2ccco2)cc1 | 2.82 µM (active) |  |
| CCOC(=O)c1c(NC(=O)CSc2nnnn2C)sc(C)c1C | 10 µM (active) |  |
| COc1ccccc1N1CCN(CCCCN2C(=O)c3ccccc3C2=O)CC1 | inactive |  |
| c1ccc(Cn2c(CN3CCCC3)nc3ccccc32)cc1 | 3.55 µM (active) |  |
| Cc1c(NC(=O)CCCOc2ccccc2)cccc1[N+](=O)[O-] | 2.51 µM (active) |  |
| C/C(CCN1CCCCc2nc(C)c(C)cc21)=N\O[C@@H](C)c1cc(-c2c(C)cc(C)cc2C)no1 |  | -41.4% [at 11.4 µM] |
| Cc1nc(SCC(=O)c2cc3ccccc3oc2=O)c(C#N)c(C)c1C(=O)Nc1ccccc1 | inactive |  |
| CCCCCC(=O)N1CCCC(c2nc(-c3ccc(OC)cc3)no2)C1 (stereo not given) | 7.08 µM (active) |  |
| Nc1nc(-c2ccccc2)cc(-c2ccccc2O)n1 | 10 µM (active) |  |
| CCOC(=O)c1ccc(S(=O)(=O)N2CCN(C)CC2)cc1 | inactive |  |
| O=S(=O)(/N=C(\Sc1ccccc1)c1ccccc1)c1ccc(Cl)cc1 | 15.8 µM (active) |  |
| COc1ccc(/C(O)=C2/C(=O)C(=O)N(CCN3CCOCC3)C2c2ccc(C)cc2)cc1 (stereo not given) | inactive |  |

— PubChem BioAssay AID1851 (National Center for Advancing Translational Sciences (NCATS), 2009)
